Compound activity from PubChem.
Rows were chosen to be rich in hits. Some 8% of all compounds tested hit in one or more screens of this group.
SW480 rerep: induces DNA re-replication in SW480 colon adenocarcinoma cells; SW480 DNA re-replication, Hoechst DNA content imaging, 48 h; Potency, µM (titrated, usually from 46.1 µM), inactives show top-dose re-replication activation, hits mostly activators; 340,000 tested, 1.8% active; AID 624297; also: % of control where 0% means no effect; nearly all actives have a fitted effect of over 55% in size
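Readout is total intensity of Hoechst-stained nuclei, excited at 405 nm and collected at 500-530 nm. Compound treatment lasted 48 hr at 37 C in 5% CO2 before staining.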
KB-V1 MDR tox: KB-V1 MDR subline cytotoxicity. 400,000 tested, 3.4% active. KB-V1 MDR cells viability, CellTiter-Glo, 72 h. AID 1347076. Potency, µM (titrated, usually from 46.1 µM), hits mostly cytotoxic; also: % is scaled to controls: 0 for no effect and ±100 for the full control effect; nearly all actives have a fitted effect of over 60% in size
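Cells of the MDR subline KB-V1 are plated, dosed with compound at multiple concentrations, and incubated 72 h at 37 degrees C; CellTiter-Glo is then added and luminescence read after 10 min.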
MCF10A rereplic: DNA re-replication induction in MCF 10a cells | AID 624296 | MCF 10A DNA re-replication, Hoechst nuclear intensity, 48 h | 350,000 tested, 2.9% active | Potency, µM (titrated, usually from 46.1 µM), for inactives: top-dose activity, positive = re-replication, most hits filed as activators; also: % of control where 0% means no effect; nearly all actives have a fitted effect of over 50% in size
HT1080NT lethal: kills 2HG-producing HT-1080-NT fibrosarcoma cells; HT-1080-NT fibrosarcoma viability, CellTiter-Glo ATP luminescence, 48 h; Potency, µM (series often up to 46.1 µM), inactives show top-dose activity, negative = less viability, actives largely listed as cytotoxic; 360,000 tested, 1.6% active; AID 686970;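 also: NT is the 2HG producing partner of a matched IDH1 knockdown line; 0% = DMSO-treated cells and -100% = media-only wells without cells; nearly all actives have a fitted effect of over 55% in size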
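750 cells/well, RPMI + 5% FBS; 2 h settle, compound pin-transfer, 48 h at 37 degrees C. CellTiter-Glo 10 min RT, luminescence. Normalized to DMSO and media-only wells.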
HT1080 IDH1KD tx: kills HT-1080 cells with IDH1 knockdown. HT-1080 IDH1 knockdown viability, ATP luminescence, 48 h. Potency, µM (titrated, usually from 46.1 µM), inactives show at the highest dose activity, negative = toxicity, usual class: cytotoxic. 360,000 tested, 2% active;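 also: 0% = DMSO wells and -100% = cell-free medium wells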
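HT-1080-IDH1KD cells (IDH1 knocked down), 750/well in RPMI with 5% FBS, treated with compound 48 h at 37 degrees C. Viability by CellTiter-Glo luminescence, normalised to DMSO and no-cell wells; concentration-response curves classed.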
KB-3-1 cytotox: KB-3-1 parental cell cytotoxicity; 400,000 tested, 1.4% active; KB-3-1 viability, CellTiter-Glo ATP luminescence, 72 h; AID 1347075; Potency, µM (top dose mostly 46.1 µM), usual class: cytotoxic; also: % is scaled to controls: 0 for no effect and ±100 for the full control effect; nearly all actives have a fitted effect of over 60% in size
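Cytotoxicity measured as CellTiter-Glo luminescence after 72 h at 37 C. Compound titrations were pinned onto drug-naive KB-3-1 parental adenocarcinoma cells grown in DMEM with 10% FBS, and normalized data fitted to concentration-response curves.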
Active calls of the source: *; i = inactive; u = inconclusive; x = not tested or not shown; [ ] = remark or other dose. Calls follow the shape of the dose curve; as a rule, active = well fitted curve in the direction sought with a large enough effect; inconclusive = small, poorly fitted or top-dose-only effect, or another doubt; inactive = no such curve, though single readings can be large; an effect the other way counts as inactive or inconclusive. Potency is read from the fitted curve at half-maximal effect.

SMILES | SW480 rerep | KB-V1 MDR tox | MCF10A rereplic | HT1080NT lethal | HT1080 IDH1KD tx | KB-3-1 cytotox
O=C1[C@@H](Oc2ccccc2)[C@@H](c2ccncc2)N1c1ccccc1 | u | i | 9% | u | 21µM* | i
Cc1ccc(NC(=O)COC(=O)CC2CC3CCC2C3)cc1S(=O)(=O)N1CCOCC1 (centres undefined) | -1% | i | 0% | -2% | 6% | i
O=C(CCN1CCN(C(c2ccccc2)c2ccccc2)CC1)N/N=C/c1ccc(O)cc1O | 13% | i | 18% | u | u | u
COc1cc(/C=C/c2ccc3cccc([N+](=O)[O-])c3n2)ccc1OCC(=O)O | -1% | i | 1% | 7% | 1% | i
O=C(NCC(c1ccc2c(c1)OCO2)N1CCOCC1)c1ccccc1F (centres undefined) | x | i | x | x | x | i
CCC(CO)Oc1cc(NCc2cc(C)cc(C)c2)c2ncn(C(C)C)c2c1 (centres undefined) | 12% | i | 2% | -3% | -5% | u
CCOCCc1nn2c(=O)cc(COC(=O)c3ccccc3NC(=O)C3CCCCC3)nc2s1 | x | i | x | x | x | i
COc1ccc(N2CCN(C(=O)c3ccc(-n4nc(C)cc4C)cc3)CC2)cc1 | 1% | 16µM* | 4% | 2% | 4% | i
N=c1ccn(Cc2cccc(F)c2)cc1 | u | i | -3% | u | -22% | 23µM*
Cc1cccc(C)c1NC(=O)C(c1cc2ccccc2o1)N1CCC(c2ccccc2)CC1 (centres undefined) | x | 21µM* | x | -1% | 13% | u
CCOCCCNC(=O)/C(C#N)=C/c1ccc(-c2ccc(S(=O)(=O)N3CCOCC3)cc2)o1 | u | 16µM* | u | -13% | -1% | i
Cc1ccc(-c2noc(C3CCCN(C(=O)c4c(F)cccc4F)C3)n2)cc1 (centres undefined) | 1% | 16µM* | u | -3% | -29% | i
CC(NS(=O)(=O)c1ccc(F)cc1)C(=O)Nc1ccc2c(c1)OCCO2 (centres undefined) | 21µM* | i | 17% | -5% | 3% | i
COc1ccc(CNc2nn3c(-c4cccc(C(=O)N(C)C)c4)cnc3s2)cc1 | x | i | x | 13% | 2% | i
Cc1ccc(-c2noc(CN(C(=O)COc3cc(C)cc(C)c3C)C(C)C)n2)cc1 | x | i | x | x | x | i
Cc1cccc(NC(=O)c2oc(=O)c3ccccc3c2-c2ccccc2)c1C | u | 10µM* | u | -15% | u | i
CN(C)c1ccc(NC(=O)CSc2nc3ccccc3c(=O)n2C2CCCCC2)cc1 | 1% | i | u | -1% | 0% | i
CCOc1ccccc1NC(=O)C(OC(=O)c1ccc(O)cc1)c1ccccc1 (centres undefined) | 9% | 15µM* | 9% | u | 23µM* | u
CC(C)c1ccc(NC(=O)C2(C)Cc3c(-c4ccc(C(N)=O)cc4)ccnc3O2)cc1 (centres undefined) | x | i | x | -19% | -13% | i
COc1cc2c(cc1OC)C(C)N(C(=O)c1ccc(C)o1)CC2 (centres undefined) | u | 16µM* | 20% | u | u | u
CN(C(=S)NC(=O)Cc1ccccc1)c1ccccc1 | -2% | i | 0% | u | 18µM* | i
COC(=O)C1=C(C)Nc2[nH]c(=S)[nH]c(=O)c2C1c1ccc(OC)cc1 (centres undefined) | -14% | i | 5% | 2% | 2% | i
CCc1ccc2nc(N(CCCN(C)C)C(=O)c3ccc(S(=O)(=O)N4CCCC4)cc3)sc2c1 | u | i | u | -29% | -28% | i
COc1ccc(Cc2nnc(NC(=O)Nc3ccccc3OC)s2)cc1 | 22% | i | u | -28% | -7% | u
CC(=O)Nc1cccc(-c2ccnc3c2CC(C)(C(=O)Nc2ccc4c(c2)OCO4)O3)c1 (centres undefined) | x | 8.2µM* | x | u | u | 2.3µM*
SMILES | SW480 rerep | KB-V1 MDR tox | MCF10A rereplic | HT1080NT lethal | HT1080 IDH1KD tx | KB-3-1 cytotox
Cc1cccc(CNC(=O)C2CCN(c3nn4cc(-c5ccc(F)cc5)nc4s3)CC2)c1 | x | i | x | x | x | i
CC(=O)C1=C(O)C(=O)N(c2ccc(Br)cn2)C1c1ccccc1[N+](=O)[O-] (centres undefined) | -13% | i | 12% | u | -3% | i
CC1(c2ccccc2)CC(C)(C)N2C(=O)/C(=C3\SC(=S)NC3=O)c3cccc1c32 (centres undefined) | -5% | u | 3.3µM* | 8% | 8% | i
CCCCN(CCCC)C(=O)CN(C)S(=O)(=O)c1ccc2c(c1)c(=O)n(C)c(=O)n2C | x | i | x | x | x | i
COc1cc(C(=O)N/N=C(\C)c2ccccn2)cc(OC)c1OC | 3.7µM* | 7.3µM* | u | u | u | 6.5µM*
COc1ccc(-c2cc3c(=O)n(CC(=O)NCCCN4CCN(Cc5ccccc5)CC4)ncn3n2)cc1 | -10% | i | -6% | 1% | 0% | i
CCOC(=O)c1c(-c2ccccc2)nc2ccc(C)cn12 | -7% | 21µM* | 16% | 8% | 5% | i
O=C1C(Cl)=C(NCCN2CCCCC2)C(=O)c2ccccc21 | 29% | u | u | 15µM* | 23µM* | u
CCN(CC)CCCC(C)NC(=O)c1c(NC(=O)c2ccccc2)sc2c1CCCC2 (centres undefined) | u | i | 4.6µM* | u | u | i
Cc1cc2[nH]c(=S)[nH]c2cc1C | -1% | i | 12% | 3% | -2% | u
CCc1ccccc1NC(=O)c1cc(S(=O)(=O)N2CCCc3ccccc32)ccc1F | x | i | x | x | x | i
CCc1ccc(N=C2NC(=O)CC(C(=O)Nc3ccc(OC)cc3)S2)cc1 (centres undefined) | x | i | x | x | x | i
CCCC(O)(c1ccc(Cl)cc1)C(CN1CCOCC1)c1ccc(Cl)cc1 (centres undefined) | u | 16µM* | u | u | u | u
COc1cc2nc3n(c(=O)c2cc1OC)-c1cc2ccccc2cc1C(=O)NC3Cc1ccccc1 (centres undefined) | x | i | x | -19% | -23% | i
NC(Cc1ccc(F)cc1)c1csc(Nc2cc(NCc3ccco3)ncn2)n1 (centres undefined) | x | u | x | 18µM* | 16µM* | i
Cc1cc(N2CCN(C)CC2)nc2ccc(NC(=S)N3CCCCC3)cc12 | u | i | 18µM* | -15% | -29% | i
COc1ccc(C(=O)NCc2ccc(N3CCN(C(=O)OC(C)(C)C)CC3)cc2)cc1 | 8% | 0.73µM* | 23% | 3% | -11% | u
COc1ccc2ncc3c(-c4ccccc4)nn(-c4ccc(C)c(C)c4)c3c2c1 | x | i | x | x | x | i
CC(=O)OCC(=O)Nc1cc(S(=O)(=O)N2CCCCCC2)ccc1Cl | 13% | i | -5% | 8% | 3% | i
CC(=O)c1ccc(Oc2cc(-c3ccccc3)nc(-c3ccccc3)n2)cc1 | 21µM* | u | 1% | 20% | u | u
CCOC(=O)c1cccc(NC(=O)CSc2cc(=O)n(C)c3ccccc23)c1 | x | i | x | x | x | i
